GPR151 ag = activators of human GPR151, primary screen, cell-based, PathHunter beta-arrestin, luminescence; G-protein coupled receptor 151 (Homo sapiens), Q8TDV0; PathHunter beta-arrestin GPR151 cells; activation, % at 11.2 µM; 650,000 compounds, 1% hits; AID 1508602, 2020; in the data active = activation above about 4.9%
Target sequence (Q8TDV0 whole entry, looked up): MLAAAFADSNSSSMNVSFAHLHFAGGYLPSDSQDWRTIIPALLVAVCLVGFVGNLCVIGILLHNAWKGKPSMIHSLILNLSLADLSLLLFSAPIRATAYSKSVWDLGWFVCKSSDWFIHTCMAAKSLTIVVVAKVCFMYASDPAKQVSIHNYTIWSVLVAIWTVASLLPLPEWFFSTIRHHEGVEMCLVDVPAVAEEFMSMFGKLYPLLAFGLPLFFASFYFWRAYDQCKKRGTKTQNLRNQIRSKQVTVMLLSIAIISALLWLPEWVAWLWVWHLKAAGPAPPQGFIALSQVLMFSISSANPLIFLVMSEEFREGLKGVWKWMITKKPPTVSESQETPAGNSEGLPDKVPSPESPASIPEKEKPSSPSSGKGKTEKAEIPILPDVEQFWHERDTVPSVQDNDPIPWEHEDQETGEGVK
MITF inh = MITF inhibitors, primary screen, biochemical, AlphaScreen, human; Microphthalmia-associated transcription factor (Homo sapiens), O75030; AlphaScreen MITF homodimerization, bead proximity signal; inhibition, % at 2.6 µM; 650,000 compounds, 0.91% hits; AID 1259374, 2018; in the data active = inhibition above about 50%
TEAD-YAP inh = TEAD-YAP interaction inhibition, primary screen, TEAD-YAP interaction inhibitor project, luminescence, HEK-TIYL cells | inhibition, % at 9.12 µM | TEAD-Gal4/YAP UAS-luciferase luminescence | 640,000 compounds, 1.4% hits | AID 1259422, 2018; in the data active = inhibition above about 32%
FBW7 activator = FBW7 E3 ligase activators, primary screen, biochemical, AlphaScreen, human. F-box/WD repeat-containing protein 7 (Homo sapiens), Q969H0. AlphaScreen FBW7–phospho-cyclin E peptide binding, activator screen. normalized activity (activation), % at 26.1 µM. 650,000 compounds, 0.13% hits; in the data active = normalized activity above about 1.9%;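 note: purified mutant Fbw7 with reduced substrate affinity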
MITF inh conf = MITF inhibitors, retest of hits, confirmation, biochemical, AlphaScreen, triplicate. inhibition, % at 2.6 µM. 4,700 compounds, 16% hits. shares compounds with MITF inh. AlphaScreen MITF homodimerization, biotin/His-MITF beads;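 active = inhibition above a cutoff derived from the DMSO control wells, cut at about 28% in these data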;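 note: inhibitors lower the bead chemiluminescence by keeping MITF from dimerizing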
AS interf DR = AlphaScreen optical interference compounds, dose response, counter-screen, biochemical, HTS; shares compounds with MITF inh; AlphaScreen optical interference counterscreen, cell-free; IC50, µM; 480 compounds, 6% hits; AID 1259373, 2018; call rule not given here
AlphaScreen intf2 = AlphaScreen optical interference compounds, counter-screen for MITF inhibitor project, biochemical, triplicate. shares compounds with MITF inh. LysRS AlphaScreen counterscreen, signal interference. inhibition, % at 2.6 µM. 4,700 compounds, 7.6% hits;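 active = inhibition above a cutoff derived from the DMSO control wells, cut at about 30% in these data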
Each line names hits and unclear results; the compound was inactive in the other large screens (follow-up assays come after a bar, where shown). This is a sample that favours compounds with a hit; in the whole collection about 3.4% have one here.

O=[N+]([O-])c1ccccc1OCCOCCOc1cccc2cccnc12	MITF inh 69 | MITF inh conf inactive | AlphaScreen intf2 inactive
O=C(CN1CCN(Cc2nc(-c3ccco3)cs2)CC1)NCCc1ccccc1	MITF inh 76 | MITF inh conf inactive | AlphaScreen intf2 inactive
O=C(O)Cn1nc(Cc2ccncc2)c2ccccc2c1=O	none
Cc1cc2c(c(=O)o1)C(c1ccc(Cl)c([N+](=O)[O-])c1)C(C#N)=C(N)O2 (configuration not stated)	none
COc1cc(OC)c(OC)cc1CN1CCN(Cc2ccccc2C(F)(F)F)CC1	MITF inh 76 | MITF inh conf inactive | AlphaScreen intf2 inactive
NC(c1nc2ccc(-c3ccncc3)cc2[nH]1)c1ccc(F)cc1F (configuration not stated)	none
CC(=O)N[C@H]1[C@H](Oc2ccc(Cl)cc2)O[C@H](CO)[C@@H](O)[C@@H]1O	none
N[C@@H]1CC[C@H](C(=O)Nc2ccc3[nH]ncc3c2)C1	none
O=C(CNC(=O)Cc1ccccc1)NCC(=O)OCc1ccccc1	none
O=C(CSc1nc2ccccc2o1)Nc1ccccc1Cl	none
Cc1noc(C)c1CN1CCN(C(=O)CCCc2ccccc2)CC1	none
COc1ccc(OC)c(CN2CCN(S(C)(=O)=O)CC2)c1	MITF inh 59.5 | MITF inh conf inactive | AlphaScreen intf2 inactive
Nc1ccc2oc(-c3ccccc3Br)nc2c1	none
COc1cc(CNCc2ccccc2C(F)(F)F)cc(OC)c1OC	MITF inh 64.6 | MITF inh conf inactive | AlphaScreen intf2 inactive
COc1ccc(CN2CCN(Cc3ccc(Br)cc3)CC2)cc1OC	MITF inh 74 | MITF inh conf inactive | AlphaScreen intf2 inactive
COc1ccc(C(=O)COC(=O)c2ccc(S(=O)(=O)N3CCOCC3)cc2)cc1	none
Cc1cc(NC(=O)c2ccc(Br)cc2)c(C)cc1O	none
O=[N+]([O-])c1ccc(N2CCc3ccccc3C2)c([N+](=O)[O-])c1	none
C=CCNC(=O)Cn1nc(-c2ccccc2OC)ccc1=O	MITF inh 71.8 | MITF inh conf inactive | AlphaScreen intf2 inactive
N#Cc1ccc(-c2ccc(F)cc2)nc1SCC(=O)NC1CC1	MITF inh 51.8 | MITF inh conf inactive | AlphaScreen intf2 inactive
OC1CCN(Cc2cccc(Oc3ccccc3)c2)CC1	none
Cc1ccccc1CN1CCN(CC2CC=CCC2)CC1 (configuration not stated)	MITF inh 68.0 | MITF inh conf inactive | AlphaScreen intf2 inactive
CCOCCCNC(=O)c1ccc(N2CCCCCC2)c([N+](=O)[O-])c1	none
COCCn1c(=S)[nH]c2cc(C(=O)Nc3ccccn3)ccc2c1=O	MITF inh 77 | MITF inh conf inactive | AlphaScreen intf2 inactive
Clc1cccc(CN2CCN(Cc3ccco3)CC2)c1	MITF inh 72 | MITF inh conf inactive | AlphaScreen intf2 inactive
O=C(c1cccc(Cl)c1)N1CCN(Cc2ccccc2Cl)CC1	MITF inh 58 | MITF inh conf inactive | AlphaScreen intf2 inactive
CON(C)C(=O)Cn1nc(C)n2c(cc3occc32)c1=O	none
O=C(O)c1ccc2c(c1)C1C=CCC1C(C(=O)O)N2 (configuration not stated)	none
CCOC(=O)c1cc(-c2ccc(OC)cc2F)nc2onc(C)c12	none
CC(NC(=O)CCSCc1ccccc1F)c1ccccc1 (configuration not stated)	MITF inh 59 | MITF inh conf inactive | AlphaScreen intf2 inactive
Cc1ccsc1CN1CCN2C(=O)[C@H](Cc3ccccc3)NC(=O)[C@H]2C1	none
Clc1cc2c(c3ncccc13)OCN(CC1CCCO1)C2 (configuration not stated)	MITF inh 87.9 | MITF inh conf 100.1 | AlphaScreen intf2 100.6
Cc1c(NC(=O)CN2C(=O)c3ccc([N+](=O)[O-])cc3C2=O)cccc1C(=O)O	none
